Bioassay records as filed in PubChem BioAssay.
SKKanGAS inh – S. pyogenes SKKanGAS growth inhibitors in kanamycin, primary screen, streptokinase expression inhibitor project, SKKanGAS strain, BacTiter-Glo luminescence; 6 h; hit rate 1.3% among 300,000; AID 1662, 2009; inhibition, % at 7.5 µM;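 active means mean replicate score, as percent of positive control median, at least 50; inconclusive means mean below 50 but one replicate at or above 50; inactive means mean and every replicate below 50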;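 further: strain carries kanamycin resistance gene driven by streptokinase promoter and grows in 40 µg/ml kanamycin; loss of luminescence reflects streptokinase promoter inhibition or plain growth inhibition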
TIM10 inh – growth inhibitors of isogenic TIM10 control yeast, primary screen, counter-screen for tim10-1 yeast inhibitor project, luminescence, uHTS; S. cerevisiae TIM10 strain growth, BacTiter-Glo luminescence, 24 h; inhibition, % at 10 µM; hit rate 1.4% among 330,000; AID 463195, 2010;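 active means inhibition of 40% or more at the single tested concentration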;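 further: wild-type TIM10 isogenic control strain grown at permissive 25 °C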
PfHsp90 yeast 2 – growth inhibition of PfHsp90-expressing yeast, primary screen, antimalarial PfHsp90 inhibitor project, S. cerevisiae, BacTiter-Glo luminescence, single point, set 2 | BacTiter-Glo ATP, 48 h; yeast lacking PDR1 and PDR3 efflux regulators | inhibition, % at 9.4 µM | hit rate 0.32% among 310,000;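 active means every replicate shows inhibition above about 80%, whatever the replicate mean, limit read from the data; inconclusive means mean inhibition reaches the set limit but some replicate falls short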
Calb FLC – C. albicans growth inhibition with fluconazole, primary screen, CaCi-2 strain, Alamar Blue fluorescence | hit rate 0.57% among 300,000 | growth inhibition, % (no concentration beside the values) | C. albicans CaCi-2 (fluconazole-resistant clinical isolate) + fluconazole, 48 h;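 active means growth inhibition above about 58% in most replicates, limit read from the data, passing the limit was not always enough; inconclusive means exactly half the replicates above a set limit; inactive means most replicates below a set limit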;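 further: all wells also contain fluconazole at 8 µg/ml as a sub-toxic cotreatment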
tim10-1 inh – growth inhibitors of tim10-1 mutant yeast, primary screen, luminescence, uHTS. inhibition, % at 20 µM. AID 463190, 2010. hit rate 2.2% among 330,000. S. cerevisiae tim10-1 ts strain growth, BacTiter-Glo, 24 h;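 active means inhibition of at least 40%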;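 further: mutant grown at 25 °C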
tim23-1 inh – growth inhibitors of tim23-1 mutant yeast, primary screen, luminescence, uHTS; hit rate 1.3% among 330,000; inhibition, % at 20 µM; S. cerevisiae tim23-1 growth, BacTiter-Glo luminescence, 24 h;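 active means growth inhibition of the mutant yeast at or above 50%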;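 further: temperature-sensitive mutant grown at 25 °C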
TIM10 conf – growth inhibitors of wild-type TIM10 yeast, confirmation, counter-screen for tim10-1 synthetic lethality project, single concentration, luminescence, S. cerevisiae; shares compounds with TIM10 inh; S. cerevisiae tim10 strain growth, BacTiter-Glo luminescence, 24 h; inhibition, % at 10 µM; hit rate 63% among 4,600;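 active means inhibition of yeast growth at or above a set limit in either of two replicates at 10 µM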; further: this counterscreen used the strain with wild-type TIM10
Large screens that a line does not name were inactive (follow-up assays come after a bar, where shown). Most compounds without a hit are left out; they make up all but 4.7% or so of the library.

CN1c2ccccc2Oc2nnc(Cl)cc21	TIM10 inh 48 | TIM10 conf 50
COC(=O)c1cccc(NC(=O)NC23CC4CC(CC(C4)C2)C3)c1	TIM10 inh 48.3 | TIM10 conf 38.4
COc1ccc(CCNC(=O)c2c(C)nn(-c3ccccc3)c2Cl)cc1OC	none
COc1ccc(C(=O)/C=C/c2ccccc2F)c(OC(=O)c2ccc([N+](=O)[O-])cc2)c1	TIM10 inh 44 | TIM10 conf 41
Cc1ccnc(NC(=O)c2ccc(S(=O)(=O)N3CCC(C)CC3)cc2)c1	none
Cc1c(Cc2ccccc2)c(=O)oc2cc(OCC(=O)NCC3CCC(C(=O)O)CC3)ccc12 (stereo not drawn)	none
O=C(C1CCCN(S(=O)(=O)c2ccc(Cl)cc2)C1)N(Cc1cccs1)C1CC1 (stereo not drawn)	TIM10 inh 43 | TIM10 conf inactive
Cc1nn(Cc2ccc(Cl)cc2)c(=O)n1N(C)c1ncc(C(F)(F)F)cc1Cl	TIM10 inh 55 | TIM10 conf inactive
Cc1ccc2c(c1)C(=O)CC(O)(C(F)(F)F)O2 (stereo not drawn)	none
COc1ccc(-c2n[nH]c(C)c2-c2ccc(Cl)cc2)c(O)c1OC	TIM10 inh 42.2 (no result: PfHsp90 yeast 2) | TIM10 conf 32.9
Cc1ccc(S(=O)(=O)Nc2cccc(-c3ccc4nnc(C)n4n3)c2)s1	none (no result: PfHsp90 yeast 2)
COc1ccc(C/C(N)=N/OC(=O)c2ccc(Cl)cc2)cc1	TIM10 inh 49.1 | TIM10 conf 58.5
COc1ccccc1/C=C/C(=O)NC(=S)NCC1CCCO1 (stereo not drawn)	TIM10 inh 41.8 | TIM10 conf 34.8
C[C@]12C(=O)N(c3ccccc3)C(=O)N1[C@H]1c3ccccc3OC[C@@H]1[C@H]2c1ccccc1	TIM10 inh 42 (no result: SKKanGAS inh, Calb FLC) | TIM10 conf 47
Cc1ccc(S(=O)(=O)N2CCc3ccccc3C2CN2C(=O)c3ccccc3C2=O)cc1 (stereo not drawn)	TIM10 inh 43 | TIM10 conf inactive
Cc1ccc(S(=O)(=O)N2CCN(CC(=O)Nc3ccc([N+](=O)[O-])cc3)CC2)cc1C	none
NC1=NN(c2c(Cl)cc(Cl)cc2Cl)C(=O)C1	none (no result: SKKanGAS inh, TIM10 inh, Calb FLC, tim10-1 inh, tim23-1 inh)
COc1ccc(C(=O)Nc2ccccc2C(=O)NCc2ccco2)cc1OC	none
COc1ccc(N(CC(=O)N/N=C/c2cc(OC)ccc2OC)S(=O)(=O)c2ccccc2)cc1	TIM10 inh 55 | TIM10 conf inactive
COc1ccc(CCn2c(C)cc(C(=O)CCl)c2C)cc1OC	TIM10 inh 42.4 | TIM10 conf 43.6
CC[C@@]1(C(=O)OC)N[C@H](CN(C)C(=O)Nc2ccc(OC)cc2)[C@@H]2C(=O)N(Cc3ccccc3)C(=O)[C@@H]21	none (no result: SKKanGAS inh, Calb FLC)
CC(=O)N/C(=C\c1ccccc1)C(=O)OC(C)C(=O)NCc1ccccc1 (stereo not drawn)	none
Cc1ccc(S(=O)(=O)c2nc(Nc3ccccc3)sc2Cl)cc1	none (no result: TIM10 inh, PfHsp90 yeast 2, tim10-1 inh, tim23-1 inh)
Cc1ccc(CC2C(=O)N(c3nc(C)cc(C)n3)C(=O)C2C)cc1 (stereo not drawn)	none
CCOC(=O)N1CCN(S(=O)(=O)c2c(C)nc3sccn3c2=O)CC1	none
COc1ccc(-n2cnc3cc(NCc4ccccn4)ccc32)cc1	none
O=C1CSC(c2ccccc2Br)N1c1ccc(Cl)cn1 (stereo not drawn)	TIM10 inh 40.5 (no result: PfHsp90 yeast 2) | TIM10 conf inactive
O=C(CC12CC3CC(CC(C3)C1)C2)N/N=C\c1ccc[nH]1	TIM10 inh 46.2 | TIM10 conf 34.4
CNc1nc2ccccc2n1/N=C/c1cccc(OC)c1OC	TIM10 inh 48 (no result: PfHsp90 yeast 2) | TIM10 conf inactive
O=c1cc(-c2ccco2)oc2c1ccc1ccccc12	none
Cc1ccc(NCc2nnc(SCC(=O)N3CCCc4ccccc43)o2)c(C)c1	none (no result: PfHsp90 yeast 2)
COc1ccccc1CNC(=O)c1c(N)n(CCCN2CCOCC2)c2nc3ccccc3nc12	none (no result: TIM10 inh, tim10-1 inh, tim23-1 inh)
COc1ccc(C/C(N)=N/OC(=O)Cc2ccccc2)cc1	TIM10 inh 52.2 (no result: PfHsp90 yeast 2) | TIM10 conf inactive
CCOC(=O)c1c(C)[nH]c(C)c1C(=O)COC(=O)c1cc2ccccc2cc1OC	none
O=[N+]([O-])c1ccc(-c2csc(N3CCc4ccccc4C3)n2)cc1	none
C[C@H](CO)N1C[C@H](C)[C@@H](CN(C)C(=O)NC2CCCCC2)Oc2c(NS(=O)(=O)c3cn(C)cn3)cccc2C1=O	none (no result: SKKanGAS inh, Calb FLC)
COc1ccc(CNC(=O)COC(=O)c2cc3ccccc3o2)cc1	none (no result: SKKanGAS inh, Calb FLC)
CCCc1ccc(Oc2cn[nH]c2-c2ccc(O)cc2O)cc1	TIM10 inh 44, PfHsp90 yeast 2 inconclusive, Calb FLC 68 (no result: SKKanGAS inh) | TIM10 conf 72
Cc1ccc(/C=N/n2c(-c3cccc(Cl)c3)n[nH]c2=S)o1	TIM10 inh 41.9 (no result: PfHsp90 yeast 2) | TIM10 conf inactive
Cc1nc2sc(C(c3cccc(F)c3)N3CCCCC3)c(O)n2n1 (stereo not drawn)	none
Cc1ccc(NC(=O)COc2ncnc3cc([N+](=O)[O-])ccc23)cc1S(=O)(=O)N1CCOCC1	none
O=C(CSc1ncn(-c2ccccc2)n1)c1cccs1	TIM10 inh 48 | TIM10 conf inactive
COc1cc(C(=O)NCCNC(=O)C2CCCNC2=O)cc(OC)c1OC (stereo not drawn)	TIM10 inh 40.3 | TIM10 conf inactive
CCOC(=O)C1CCCN(C(=S)NC2CCCC2)C1 (stereo not drawn)	none
CC(C)Cn1c(=S)[nH]c2ccccc2c1=O	none
Cc1cc(Cl)c(C)c(S(=O)(=O)N2CCN(CC(=O)N3CCOCC3)CC2)c1Cl	none (no result: SKKanGAS inh, PfHsp90 yeast 2, Calb FLC)
Cc1ccc2[nH]c(C)c(/C=N/Nc3nc4ccccc4s3)c2c1	TIM10 inh 42, PfHsp90 yeast 2 106 | TIM10 conf 59
CCCOc1ccc(/C=c2\sc3nc(-c4ccco4)nn3c2=O)cc1OCC	none
COc1ccc(-c2cn3cccnc3n2)cc1Br	TIM10 inh 45.9 | TIM10 conf 55.3
Cc1cc(Cl)ccc1NC(=O)CSc1n[nH]c(N)n1	none (no result: SKKanGAS inh, Calb FLC)
CNS(=O)(=O)c1cn(CC(=O)N(C)Cc2ccccc2)cc1S(=O)(=O)NC	none
Cc1cc(Nc2cccc(C(=O)O)c2)n2ncnc2n1	none
COc1cc(/C=C2/SC(=O)NC2=O)ccc1OCc1ccccc1	none
O=C(Nc1ccc(NS(=O)(=O)c2ccccc2)c(Cl)c1)c1ccccc1	none (no result: SKKanGAS inh, TIM10 inh, Calb FLC, tim10-1 inh, tim23-1 inh)
CCOc1ccc(-c2nc3n(c(=O)c2C#N)CCCS3)cc1	SKKanGAS inh 58, TIM10 inh 97 | TIM10 conf inactive
Cc1ccc(C)c(OCCC(=O)N2CCN(S(=O)(=O)c3ccc([N+](=O)[O-])cc3)CC2)c1	TIM10 inh 53.1 (no result: SKKanGAS inh, Calb FLC) | TIM10 conf inactive
